Compound activity (PubChem BioAssay)
mIDH1 inhibitor – human IDH1 R132H inhibition; O75874; IDH1-R132H enzyme, NADPH consumption, diaphorase/resazurin fluorescence; Potency, µM (series often up to 76.6 µM), without a hit: at the highest dose activity change, negative = inhibition, actives largely listed as inhibitors; 0.093% of 390,000 active; note: potency is the fitted concentration of half-maximal effect; % is set by controls: 0 for no effect and ±100 for the full control effect; nearly all actives have a fitted effect of over 65% in size
Target sequence (O75874 whole entry R132H, stated change not applied): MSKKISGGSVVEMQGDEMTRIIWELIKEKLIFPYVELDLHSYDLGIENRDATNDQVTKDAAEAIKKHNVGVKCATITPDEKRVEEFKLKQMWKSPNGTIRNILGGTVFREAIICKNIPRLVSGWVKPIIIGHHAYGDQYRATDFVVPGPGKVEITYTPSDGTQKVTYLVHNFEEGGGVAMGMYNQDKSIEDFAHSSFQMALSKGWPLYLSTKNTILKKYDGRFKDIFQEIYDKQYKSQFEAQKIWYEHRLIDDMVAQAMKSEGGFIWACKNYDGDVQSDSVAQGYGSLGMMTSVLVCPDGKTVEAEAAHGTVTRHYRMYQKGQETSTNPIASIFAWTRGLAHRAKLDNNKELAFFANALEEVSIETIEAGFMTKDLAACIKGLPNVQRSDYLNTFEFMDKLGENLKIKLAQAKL
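IDH1-R132H (0.5 ug/mL) preincubated 30 min with compound, then NADPH (0.016 mM) and alpha-KG (2 mM) added; 80 min at RT, pH 7.5. Remaining NADPH coupled via diaphorase/resazurin to fluorescence (540/590 nm); concentration-response curves normalized to no-enzyme control.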
Nrf2 activator – activators of Nrf2 (ARE) signaling; AREc32 ARE-luciferase reporter (MCF7-derived line), luminescence, 24 h; 0.31% of 410,000 active; Potency, µM (titrated, usually from 46.1 µM), for the others: at the top dose activation, usual class: activators; note: potency is the fitted concentration of half-maximal effect; % of control where 0% means no effect; nearly all actives have a fitted effect of over 65% in size
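AREc32 cells carrying an ARE-driven firefly luciferase reporter were seeded at 1000 cells/well in OPTI-MEM with 5% FBS, then exposed to compound for 24 hr at 37 deg C. Luminescence was read with Steady-Glo after 30 min at RT.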
Nrf2 inh – blocks Nrf2 signaling. A549 ARE-Fluc reporter, luciferase luminescence, 18-24 h. Potency, µM (doses to about 46 µM), inactives show at the highest dose activity change, negative = inhibition, most hits filed as inhibitors. 2.1% of 360,000 active. AID 504444; note: potency is the fitted concentration of half-maximal effect; % is set by controls: 0 for no effect and ±100 for the full control effect; nearly all actives have a fitted effect of over 60% in size
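A549 ARE_Fluc cells (5000/well, 5% FBS OPTI-MEM) pre-incubated 2 h, then treated with compounds 18-24 h at 37C/5% CO2 in concentration-response. CellTiter-Fluor viability read first; BugLite luciferase luminescence after 15 min at room temperature gives Nrf2 activity.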
12-LOX inh – ALOX12 (human) lipoxygenase inhibition; 1.1% of 580,000 active; P18054; Potency, µM (highest dose often 108 µM), for the others: at the top dose activity change, negative = inhibition, actives largely listed as inhibitors; purified 12hLO, xylenol orange hydroperoxide absorbance; note: potency is the fitted concentration of half-maximal effect; % is set by controls: 0 for no effect and ±100 for the full control effect
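Hydroperoxide product was detected by ferrous iron/xylenol orange as the 573 to 405 nm absorbance ratio. Arachidonic acid at 40 uM (final) was turned over for 30 min at room temperature by 150 nM human 12hLO, pH 7.0 Hepes buffer, after 15 min compound preincubation.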
LDHA block – LDHA (human) enzyme inhibition; P00338; purified LDHA, NADH/diaphorase-resazurin fluorescence; hits give low values; activity change, % (values are at about 110 or 230 µM); 0.15% of 480,000 active; AID 1347041; in the data active = activity change below about -30%; inconclusive = mostly about -25% to -30%;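 note: plate controls were DMSO wells for no effect and wells without enzyme for full effect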
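Enzyme activity of human lactate dehydrogenase 5 (2 nM; 0.06 mM NADH, 0.2 mM pyruvate, 5 min, RT) is measured via a resazurin/diaphorase fluorescence readout of residual NADH.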
A549 viability – counter-screen for Nrf2 inhibitors: cytotoxicity in A549 cells; A549 ARE-Fluc cells, CellTiter-Fluor viability, 18-24 h; 0.16% of 390,000 active; Potency, µM (highest dose often 46 µM), for the others: top-dose activity change, negative = cytotoxicity, usual class: inhibitors; note: potency is the fitted concentration of half-maximal effect; % is set by controls: 0 for no effect and ±100 for the full control effect
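A549 ARE-Fluc cells in 5% FBS OPTI-MEM, 5000 cells/well, rested 2 h then exposed to compounds in concentration-response for 18-24 h at 37 °C. Viability by CellTiter-Fluor fluorescence (Ex 405/Em 525) after 30 min; luciferase luminescence (BugLite, 15 min, RT) read afterwards.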
* = called active by the depositor; ? = inconclusive; / = no result shown; [ ] = remark or other dose. Only some compounds are listed: those with a hit (about 2.7% of all), similar ones and a draw of the others. Unless noted, calls come from the whole dose curve; as a rule, active = well fitted curve in the direction sought with a large enough effect; inconclusive = small, poorly fitted or top-dose-only effect, or another doubt; inactive = no such curve, though single readings can be large; an effect the other way counts as inactive or inconclusive.

SMILES	mIDH1 inhibitor	Nrf2 activator	Nrf2 inh	12-LOX inh	LDHA block	A549 viability
CCCN(CC(=O)Nc1ccccc1C(=O)Nc1cccc(C)c1)Cc1nnc(-c2ccco2)o1	/	/	/	22.0%	12.9	/
CO/N=C/c1ccc(N2CCN(C(=O)c3ccc(F)cc3)CC2)c([N+](=O)[O-])c1	8.4%	-0.4%	10.3µM*	0.0%	4.0	-25.2%
CCOc1ccc(C(=O)CC(C(=O)O)N2CCN(Cc3ccccc3)CC2)cc1 (centres undefined)	2.0%	?	-2.1%	/	-14.0	2.0%
Oc1ccccc1-c1cc(C(F)(F)C(F)F)nc(-c2ccccc2)n1	7.4%	0.5%	?	25.1%	-4.9	-17.2%
COc1ccccc1CNc1ccnc(-c2ccc(N(C)C)cc2)n1	/	/	/	25.1µM*	/	/
O=C(NC(=S)Nc1cc(C(F)(F)F)ccc1Cl)c1ccccc1	-3.3%	3.16µM*	?	?	0.0	4.0%
c1ccc(C[n+]2csc3ccccc32)cc1	7.5%	14.7%	/	?	5.7	-6.7%
O=S(=O)(c1ccc(Cl)cc1)c1ccc(-c2ccc(S(=O)(=O)c3ccc(Cl)cc3)cc2)cc1	/	/	/	11.2µM*	-7.9	/
CCOc1cc(NC(=O)c2ccc(Cn3cc(Br)cn3)cc2)ccc1OC(F)F	/	/	/	3.1%	-2.3	/
COc1ccc(N=N/C(=C\O)C(=O)c2cccs2)cc1	2.1%	8.1%	?	35.5µM*	-0.6	-17.2%
COc1ccc(CN2CCN(Cc3c[nH]c4ccccc34)CC2)cc1	-1.3%	4.9%	6.8%	0.708µM*	-33.7*	-3.9%
CC(C)OCc1cc(CN2CCN(c3cccc(C(F)(F)F)c3)CC2)c(O)c2ncccc12	-10.2%	0.6%	16.4µM*	5.8%	3.6	-25.1%
CCOc1ccc(-c2nc(=S)[nH][nH]2)cc1	-3.7%	6.4%	19.2%	25.1µM*	-5.8	-2.5%
O=C(CCc1ncc(-c2c(F)cccc2F)o1)N1CCN(c2ccc([N+](=O)[O-])cc2)CC1	/	/	/	92.8%	-6.8	/
CC(C)COc1ccc(C(=O)Nc2ccc(N3CCN(S(C)(=O)=O)CC3)cc2)cc1	/	/	/	43.5%	-34.9*	/
COc1ccc(C(=O)NC(=S)NCCc2ccccc2)cc1	-16.5%	0.6%	?	15.8µM*	-4.3	-0.4%
CC(C)(C)c1cc(-c2nc(N)nc(N)n2)c(O)c(C(C)(C)C)c1	-20.0%	-3.0%	?	?	0.5	?
Cc1ccccc1Nc1nc(-c2ccc(C)c([N+](=O)[O-])c2)cs1	/	/	/	?	11.1	/
O=C(C(NS(=O)(=O)c1cccs1)c1ccccc1)N1CCN(c2ccccc2F)CC1 (centres undefined)	0.8%	-0.1%	-19.5%	5.0%	2.9	20.3%[1.84 µM]
COc1ccc(CCNCC(O)Cn2c3ccccc3c3ccccc32)cc1OC (centres undefined)	11.2%	-3.8%	?	?	2.5	-1.1%
COc1ccc(C)cc1NC(=O)C(C)N1CCOCC1 (centres undefined)	-0.9%	0.1%[9.22 µM]	4.8%	11.2µM*	2.3	-12.1%
O=C(Nc1ccc(N2CCN(C(=O)c3ccc(Cl)cc3)CC2)cc1)c1ccc([N+](=O)[O-])o1	4.3%	6.31µM*	20.6µM*	-8.3%	-0.7	?
COc1ccccc1NC(=O)CSc1nc2n[nH]c(C)c2c(=N)n1-c1ccccc1Cl	8.8%	0.5%	13µM*	14.2%	1.6	-9.9%
O=C(Cn1ncc2ccccc2c1=O)NCC1CCCCC1	/	/	/	?	-4.9	/
COCCCNC(=O)C[C@H]1C[C@H](C(=O)N2CCCCC2)[C@@]2(CCc3ccccc3)c3[nH]c4cc(-c5ccco5)ccc4c3CCN2C1=O	-11.1%	2.9%	23.1µM*	?	-5.8	-25.0%
SMILES	mIDH1 inhibitor	Nrf2 activator	Nrf2 inh	12-LOX inh	LDHA block	A549 viability
C/C(=N/O)c1cc(C)ccc1O	/	/	/	-18.5%	1.7	/
COc1ccc(C=NNC(=S)NC23CC4CC(CC(C4)C2)C3)cc1OC	2.2%	5.7%	?	44.7µM*	-0.5	-9.4%
COc1ccc(-c2cc(C(=O)O)c3c(C)nn(-c4ccccn4)c3n2)cc1	1.0%	-1.0%	/	1.2%	-0.7	-4.5%
CCSc1nc2c([nH]1)c(=O)n(C)c(=S)n2C	2.8%	-0.7%	-10.1%	10µM*	-7.8	1.8%
S=c1[nH]nc(-c2ccccc2)n1C1C=CCCC1 (centres undefined)	-2.4%	-0.3%	-19.4%	44.7µM*	-3.8	3.4%
Cn1c(/C=N/Nc2nc3ccccc3[nH]2)nc2ccccc21	9.4%	7.8%	?	-2.7%	-0.9	0.9%
Cc1noc(C)c1-c1nccc(NC2CC2)n1	/	/	/	7.08µM*	/	/
CCOC(=O)Cn1nc(C)c(NC(=O)COc2ccc(Cl)cc2C)c1C	/	3.6%	23.1µM*	-11.3%	-6.5	-1.7%
Cn1c(=O)[nH]c(=O)c2c1nc(CN1CCN(Cc3ccccc3)CC1)n2CCCc1ccccc1	/	/	/	-3.0%	-5.2	/
Cc1ccc(C)c(NC(=O)CN(C)C(=O)c2ccc3[nH]c4c(c3c2)CC(C)CC4)c1 (centres undefined)	3.8%	2.6%	18.4µM*	12.1%	2.9	?
Cc1ccc2c(Cl)c(Cc3ccccc3)c(=S)[nH]c2n1	-1.8%	27.0%	3.4%	31.6µM*	0.4	?
O=C(c1ccc([N+](=O)[O-])cc1)N1CCN(Cc2ccccc2)CC1	2.4%	-0.6%	3.0%	-27.1%	-3.6	-0.4%
N#Cc1c(SCC(=O)O)nc2c(c1-c1cccs1)CCCC2	/	/	/	?	0.5	/
CC(=O)Nc1ccc(C(=O)CSc2nnc3ccc4ccccc4n23)cc1	10.9%	2.4%	5.4%	-20.5%	-3.5	-1.4%
C/C(=N/Nc1ccc(S(N)(=O)=O)cc1[N+](=O)[O-])c1ccccc1	/	/	/	-21.5%	-5.9	/
O=C(COc1ccc(NC(=O)c2cccs2)cc1)c1ccc(F)cc1	7.4%	3.0%	16.4µM*	432.1%	-11.1	-18.5%
Cc1ccc(C(CNc2oc(C(C)(C)C)nc2C#N)N2CCOCC2)cc1 (centres undefined)	/	/	/	19.6%	-12.3	/
Cc1cccnc1Nc1nc(-c2ccccc2)cs1	0.9%	3.16µM*	?	-14.9%	1.3	3.6%
O=S(=O)(c1ccc(Oc2ccc(Br)cc2F)nc1)N1CCCCC1	4.3%	0.0%	16.4µM*	0.0%	1.1	-15.0%
COc1cc(/C=C2\SC(=O)N(c3ccc(Cl)cc3)C2=O)cc([N+](=O)[O-])c1O	0.0%	-0.6%	?	?	3.3	16.4µM*
COc1ccc(N2CCN(C(=O)c3ccc(COc4ccc([N+](=O)[O-])cc4)o3)CC2)cc1	5.3%	0.3%	23.1µM*	17.3%	1.0	-18.5%
